Data: the supplement of paper PMC10849652
Targets with a hit are over-represented here; the source holds about 7,900 in all. About 0.6% of all pairs of compound and target were hits.

Legend:
Test in all cases: log2 fold change, soluble protein after heating vs DMSO (PISA); higher = thermal stabilisation; K562 cells, 10 uM, 30 min; active = over 0.2 and 3.5 SD of the protein, either way, in both replicates (recomputed)
[1] = compound: CS(=O)(=O)c1ccc(-c2cnc(N)c(C(=O)Nc3ccccc3)n2)cc1
Method in brief: (§1)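 K562 cells (2×10^6 cells/mL) were treated with 10 μM compound for 30 min, and aliquots were heated for 3 min over 48°C-58°C. Pooled aliquots were extracted in PBS with 0.5% NP-40 at 4°C, and the supernatant after 21,000xg for 90 min was measured by TMTpro 16plex LC-MS/MS with channel sums equalised. Reported thermal stability, relative to control samples and from duplicates, is a log2 fold change.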

crizotinib = compound: C[C@@H](Oc1cc(-c2cnn(C3CCNCC3)c2)cnc1N)c1c(Cl)ccc(F)c1Cl [crizotinib]
Method in brief: as §1

[2] = compound: C[C@@H]1COCCN1C2=NC(=NC(=C2)C3(CC3)S(=O)(=O)C)C4=C5C=CNC5=CC=C4
Method in brief: as §1

[3] = compound: C[C@H](C1=CC=C(C=C1)C(=O)NC2=C3C=CNC3=NC=C2)N
Method in brief: as §1

duvelisib = compound: C[C@H](Nc1ncnc2nc[nH]c12)c1cc2cccc(Cl)c2c(=O)n1-c1ccccc1 [duvelisib]
Method in brief: as §1

gandotinib = compound: Cc1cc(Nc2cc(CN3CCOCC3)c3nc(C)c(Cc4ccc(Cl)cc4F)n3n2)n[nH]1 [gandotinib]
Method in brief: as §1

tozasertib = compound: Cc1cc(Nc2cc(N3CCN(C)CC3)nc(Sc3ccc(NC(=O)C4CC4)cc3)n2)n[nH]1 [tozasertib]
Method in brief: as §1

[4] = compound: Cc1cc(SCc2sc(-c3ccc(C(F)(F)F)cc3)nc2C)ccc1OCC(=O)O
Method in brief: as §1

doramapimod = compound: Cc1ccc(-n2nc(C(C)(C)C)cc2NC(=O)Nc2ccc(OCCN3CCOCC3)c3ccccc23)cc1 [doramapimod]
Method in brief: as §1

ispinesib = compound: Cc1ccc(C(=O)N(CCCN)[C@@H](c2nc3cc(Cl)ccc3c(=O)n2Cc2ccccc2)C(C)C)cc1 [ispinesib]
Method in brief: as §1

Measured: log2 fold change

IPO13 (UniProt O94829)
inactive: [1] -0.042 | crizotinib -0.134 | [2] 0.016 | [3] -0.028 | duvelisib 0.04 | gandotinib -0.234 | tozasertib 0.001 | [4] 0.01 | doramapimod 0.023 | ispinesib -0.13

MAPKAPK2 (UniProt P49137)
inactive: [1] -0.032 | crizotinib -0.082 | [2] 0.035 | [3] -0.019 | duvelisib 0.006 | gandotinib -0.066 | tozasertib -0.018 | [4] 0.006 | doramapimod 0.147 | ispinesib -0.003

MGST3 (UniProt O14880)
Chain of UniProt O14880 (O14880 whole entry, looked up): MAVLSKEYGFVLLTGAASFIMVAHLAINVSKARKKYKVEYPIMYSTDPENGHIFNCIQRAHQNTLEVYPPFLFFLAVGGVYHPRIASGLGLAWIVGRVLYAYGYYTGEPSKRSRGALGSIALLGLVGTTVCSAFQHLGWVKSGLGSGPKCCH
inactive: [1] 0.058 | crizotinib 0.119 | [2] -0.013 | [3] -0.075 | duvelisib -0.002 | gandotinib -0.006 | tozasertib -0.018 | [4] -0.054 | doramapimod -0.031 | ispinesib 0.03

LRRFIP1 (UniProt Q32MZ4)
inactive: [1] -0.005 | crizotinib 0.037 | [2] 0 | [3] 0.025 | duvelisib 0.011 | gandotinib 0.056 | tozasertib -0.027 | [4] -0.059 | doramapimod -0.025 | ispinesib -0.019

MAP2K3 isoform 3 (UniProt P46734)
Chain of UniProt P46734 (P46734 whole entry, looked up): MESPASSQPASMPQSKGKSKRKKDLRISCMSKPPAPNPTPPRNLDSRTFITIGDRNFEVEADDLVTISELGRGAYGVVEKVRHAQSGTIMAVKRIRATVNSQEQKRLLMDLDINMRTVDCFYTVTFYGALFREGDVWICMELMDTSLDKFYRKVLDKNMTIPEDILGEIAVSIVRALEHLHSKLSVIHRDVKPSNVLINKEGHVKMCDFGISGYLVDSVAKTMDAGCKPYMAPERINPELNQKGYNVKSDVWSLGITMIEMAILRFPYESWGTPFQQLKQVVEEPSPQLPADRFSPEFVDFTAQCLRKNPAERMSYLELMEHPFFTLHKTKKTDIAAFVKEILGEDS
inactive: [1] 0.054 | crizotinib -0.049 | [2] -0.068 | [3] 0.043 | duvelisib 0.091 | gandotinib -0.001 | tozasertib 0.005 | [4] -0.007 | doramapimod 0.012 | ispinesib -0.02

LARP7 isoform 3 (UniProt Q4G0J3)
Chain of UniProt Q4G0J3 (Q4G0J3 whole entry, looked up): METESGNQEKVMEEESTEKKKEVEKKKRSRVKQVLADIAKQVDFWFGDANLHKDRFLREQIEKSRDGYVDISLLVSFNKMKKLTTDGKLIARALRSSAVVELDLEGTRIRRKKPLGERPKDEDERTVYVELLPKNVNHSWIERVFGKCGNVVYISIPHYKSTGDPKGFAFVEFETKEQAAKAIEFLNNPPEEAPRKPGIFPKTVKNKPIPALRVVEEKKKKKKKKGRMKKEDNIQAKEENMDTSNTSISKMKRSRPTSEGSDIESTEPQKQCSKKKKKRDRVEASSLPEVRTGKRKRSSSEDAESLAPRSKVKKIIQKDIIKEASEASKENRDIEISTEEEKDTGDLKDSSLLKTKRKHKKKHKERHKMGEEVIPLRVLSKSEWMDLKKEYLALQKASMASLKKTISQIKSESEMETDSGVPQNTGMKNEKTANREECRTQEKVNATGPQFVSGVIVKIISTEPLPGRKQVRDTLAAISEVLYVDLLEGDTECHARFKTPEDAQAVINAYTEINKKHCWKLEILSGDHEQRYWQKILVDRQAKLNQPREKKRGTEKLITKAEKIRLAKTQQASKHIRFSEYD
inactive: [1] -0.001 | crizotinib 0.022 | [2] 0.068 | [3] -0.077 | duvelisib -0.013 | gandotinib -0.065 | tozasertib 0.071 | [4] 0.088 | doramapimod 0.012 | ispinesib -0.007

LSR (UniProt Q86X29)
inactive: [1] 0.08 | crizotinib 0.043 | [2] 0.009 | [3] -0.025 | duvelisib 0.061 | gandotinib -0.012 | tozasertib -0.044 | [4] -0.031 | doramapimod 0.04 | ispinesib 0.027

MELK (UniProt Q14680)
inactive: [1] 0.109 | crizotinib -0.128 | [2] -0.099 | [3] 0.054 | duvelisib -0.063 | gandotinib -0.046 | tozasertib -0.087 | [4] -0.047 | doramapimod -0.011

KIF2C (UniProt Q99661)
Chain of UniProt Q99661 (Q99661 whole entry, looked up): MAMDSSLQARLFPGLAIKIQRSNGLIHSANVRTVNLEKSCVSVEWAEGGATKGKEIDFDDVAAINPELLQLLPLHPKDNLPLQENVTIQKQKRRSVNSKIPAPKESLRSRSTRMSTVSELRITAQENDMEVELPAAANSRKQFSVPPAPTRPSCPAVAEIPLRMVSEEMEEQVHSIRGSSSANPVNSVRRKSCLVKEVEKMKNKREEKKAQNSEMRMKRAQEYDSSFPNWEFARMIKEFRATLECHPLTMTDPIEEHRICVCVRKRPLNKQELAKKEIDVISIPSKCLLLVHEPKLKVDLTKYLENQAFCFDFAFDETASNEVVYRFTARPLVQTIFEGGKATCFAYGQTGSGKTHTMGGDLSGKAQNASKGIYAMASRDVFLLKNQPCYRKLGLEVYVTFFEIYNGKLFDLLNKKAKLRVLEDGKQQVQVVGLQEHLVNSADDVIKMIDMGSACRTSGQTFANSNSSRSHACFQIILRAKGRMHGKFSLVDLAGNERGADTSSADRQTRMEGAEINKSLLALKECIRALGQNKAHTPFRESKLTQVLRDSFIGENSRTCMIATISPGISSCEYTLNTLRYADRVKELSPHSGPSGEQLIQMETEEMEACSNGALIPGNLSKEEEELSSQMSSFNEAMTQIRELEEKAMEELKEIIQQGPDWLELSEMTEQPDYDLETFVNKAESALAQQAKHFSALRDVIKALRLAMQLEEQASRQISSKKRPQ
inactive: [1] -0.016 | crizotinib -0.171 | [2] -0.028 | [3] 0.012 | duvelisib -0.048 | gandotinib -0.065 | tozasertib -0.035 | [4] 0.082 | doramapimod 0.007 | ispinesib -0.028

KLHDC4 (UniProt Q8TBB5)
Chain of UniProt Q8TBB5 (Q8TBB5 whole entry, looked up): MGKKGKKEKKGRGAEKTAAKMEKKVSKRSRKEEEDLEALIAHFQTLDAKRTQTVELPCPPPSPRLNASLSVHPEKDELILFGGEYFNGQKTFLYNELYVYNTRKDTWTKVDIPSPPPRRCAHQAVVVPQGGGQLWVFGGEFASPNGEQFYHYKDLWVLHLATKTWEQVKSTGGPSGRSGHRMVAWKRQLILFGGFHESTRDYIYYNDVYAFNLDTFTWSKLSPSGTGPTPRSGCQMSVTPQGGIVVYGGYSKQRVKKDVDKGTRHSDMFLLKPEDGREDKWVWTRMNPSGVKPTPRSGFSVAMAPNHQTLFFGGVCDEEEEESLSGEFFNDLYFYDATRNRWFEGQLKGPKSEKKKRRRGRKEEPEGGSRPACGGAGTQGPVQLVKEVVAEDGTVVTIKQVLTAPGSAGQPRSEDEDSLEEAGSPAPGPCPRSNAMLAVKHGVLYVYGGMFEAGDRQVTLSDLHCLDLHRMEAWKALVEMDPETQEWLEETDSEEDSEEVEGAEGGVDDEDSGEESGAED
inactive: [1] 0.093 | crizotinib 0.157 | [2] -0.07 | [3] 0.111 | duvelisib -0.091 | gandotinib 0.041 | tozasertib 0.025 | [4] 0.039 | doramapimod 0.069 | ispinesib 0

LENG8 (UniProt Q96PV6)
inactive: [1] 0.022 | crizotinib -0.342 | [2] 0.112 | [3] 0.107 | duvelisib -0.005 | gandotinib -0.094 | tozasertib -0.016 | [4] 0.055 | doramapimod 0.039 | ispinesib 0.241

KNTC1 (UniProt P50748)
inactive: [1] 0.038 | crizotinib -0.178 | [2] -0.002 | [3] 0.045 | duvelisib 0.061 | gandotinib -0.162 | tozasertib 0.014 | [4] 0.012 | doramapimod -0.01 | ispinesib -0.086

MFSD11 (UniProt O43934)
inactive: [1] -0.098 | [2] -0.223 | [3] 0.074 | duvelisib 0.03 | gandotinib 0.036 | tozasertib -0.109 | [4] -0.063 | doramapimod 0.008
active: crizotinib -0.683

INPP1 (UniProt P49441)
inactive: [1] 0.041 | crizotinib -0.016 | [2] -0.012 | [3] -0.028 | duvelisib 0.011 | gandotinib -0.084 | tozasertib 0.018 | [4] -0.043 | doramapimod -0.018 | ispinesib 0.052

LONP2 (UniProt Q86WA8)
inactive: [1] -0.004 | crizotinib 0.072 | [2] 0.026 | [3] 0.113 | duvelisib -0.017 | gandotinib 0.017 | tozasertib 0.073 | [4] -0.094 | doramapimod 0.073 | ispinesib 0.092

JAK3 (UniProt P52333)
Chain of UniProt P52333 (P52333 whole entry, looked up): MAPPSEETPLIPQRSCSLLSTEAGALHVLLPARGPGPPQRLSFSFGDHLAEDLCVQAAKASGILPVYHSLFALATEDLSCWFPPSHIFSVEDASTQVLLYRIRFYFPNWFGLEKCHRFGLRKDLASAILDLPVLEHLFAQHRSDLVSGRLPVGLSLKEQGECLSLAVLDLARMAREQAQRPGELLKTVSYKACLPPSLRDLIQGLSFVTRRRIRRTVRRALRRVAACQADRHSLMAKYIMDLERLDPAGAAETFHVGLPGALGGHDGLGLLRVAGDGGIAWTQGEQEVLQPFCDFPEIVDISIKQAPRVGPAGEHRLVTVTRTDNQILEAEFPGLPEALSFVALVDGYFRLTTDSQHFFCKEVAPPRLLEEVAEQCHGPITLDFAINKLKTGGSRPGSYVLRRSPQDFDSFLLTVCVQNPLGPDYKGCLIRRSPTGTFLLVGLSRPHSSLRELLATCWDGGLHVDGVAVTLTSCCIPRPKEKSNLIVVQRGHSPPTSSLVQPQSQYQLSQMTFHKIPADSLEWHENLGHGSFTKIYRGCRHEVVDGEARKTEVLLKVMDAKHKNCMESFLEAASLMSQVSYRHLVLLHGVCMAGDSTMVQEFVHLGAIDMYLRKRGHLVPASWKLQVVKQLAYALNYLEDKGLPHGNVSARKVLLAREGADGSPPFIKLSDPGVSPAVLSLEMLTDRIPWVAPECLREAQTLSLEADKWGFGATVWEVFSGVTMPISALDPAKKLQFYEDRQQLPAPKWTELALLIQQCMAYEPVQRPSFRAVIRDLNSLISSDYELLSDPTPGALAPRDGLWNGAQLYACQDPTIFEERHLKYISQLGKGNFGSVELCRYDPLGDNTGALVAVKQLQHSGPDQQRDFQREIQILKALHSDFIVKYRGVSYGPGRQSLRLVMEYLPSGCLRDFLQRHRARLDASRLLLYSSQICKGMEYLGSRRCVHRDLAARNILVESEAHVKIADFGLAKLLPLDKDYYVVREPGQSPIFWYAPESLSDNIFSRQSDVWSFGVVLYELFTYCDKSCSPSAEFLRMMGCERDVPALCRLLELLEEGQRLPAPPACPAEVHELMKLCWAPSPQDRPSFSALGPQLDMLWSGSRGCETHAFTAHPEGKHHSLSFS
inactive: [1] 0.001 | crizotinib 0.048 | [2] 0.142 | [3] -0.062 | duvelisib 0.133 | gandotinib -0.132 | tozasertib 0.032 | [4] 0.135 | doramapimod -0.071 | ispinesib 0.087

METTL18 (UniProt O95568)
inactive: [1] 0.003 | crizotinib -0.043 | [2] 0.053 | [3] -0.012 | duvelisib 0.004 | gandotinib -0.045 | tozasertib -0.115 | [4] 0.012 | doramapimod -0.001 | ispinesib 0.004

KDM1A isoform 2 (UniProt O60341)
inactive: [1] -0.047 | crizotinib -0.036 | [2] 0.018 | [3] -0.011 | duvelisib 0.025 | gandotinib 0.014 | tozasertib 0.049 | [4] 0.061 | doramapimod -0.028 | ispinesib -0.057

LGALS8 isoform 2 (UniProt O00214)
inactive: [1] -0.002 | crizotinib -0.023 | [2] -0.255 | [3] 0.323 | duvelisib -0.223 | gandotinib -0.144 | tozasertib 0.016 | [4] 0.204 | doramapimod 0.146

KPNB1 (UniProt Q14974)
Chain of UniProt Q14974 (Q14974 whole entry, looked up): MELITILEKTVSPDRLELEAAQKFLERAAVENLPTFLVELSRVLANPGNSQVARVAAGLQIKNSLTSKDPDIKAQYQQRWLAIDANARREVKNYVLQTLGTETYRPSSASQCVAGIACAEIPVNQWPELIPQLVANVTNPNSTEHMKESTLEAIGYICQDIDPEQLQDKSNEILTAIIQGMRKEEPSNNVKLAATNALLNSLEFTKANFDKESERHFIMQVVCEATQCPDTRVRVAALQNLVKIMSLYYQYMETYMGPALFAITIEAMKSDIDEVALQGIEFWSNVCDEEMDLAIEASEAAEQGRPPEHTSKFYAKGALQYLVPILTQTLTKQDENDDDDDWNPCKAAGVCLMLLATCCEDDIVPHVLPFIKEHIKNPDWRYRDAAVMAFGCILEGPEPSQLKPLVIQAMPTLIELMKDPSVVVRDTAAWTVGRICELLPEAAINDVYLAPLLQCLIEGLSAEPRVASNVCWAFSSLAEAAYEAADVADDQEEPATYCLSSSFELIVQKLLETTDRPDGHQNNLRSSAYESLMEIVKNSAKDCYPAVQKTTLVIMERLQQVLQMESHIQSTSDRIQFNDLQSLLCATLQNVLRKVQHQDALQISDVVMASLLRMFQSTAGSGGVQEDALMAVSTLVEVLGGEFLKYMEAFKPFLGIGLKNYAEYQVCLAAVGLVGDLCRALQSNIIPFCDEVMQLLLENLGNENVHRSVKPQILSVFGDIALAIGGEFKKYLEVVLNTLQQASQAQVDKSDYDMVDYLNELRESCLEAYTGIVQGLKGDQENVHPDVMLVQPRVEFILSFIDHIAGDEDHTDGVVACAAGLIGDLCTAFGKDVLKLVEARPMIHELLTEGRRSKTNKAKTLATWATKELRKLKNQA
inactive: [1] -0.027 | crizotinib -0.201 | [2] -0.038 | [3] 0.047 | duvelisib -0.045 | gandotinib -0.09 | tozasertib 0.094 | [4] 0.083 | doramapimod 0.026 | ispinesib -0.225

LYN (UniProt P07948)
inactive: [1] -0.023 | crizotinib -0.142 | [2] -0.101 | [3] -0.01 | duvelisib 0.118 | gandotinib -0.015 | tozasertib -0.085 | [4] 0.132 | doramapimod 0.065 | ispinesib -0.094

KCTD10 (UniProt Q9H3F6)
Chain of UniProt Q9H3F6 (Q9H3F6 whole entry, looked up): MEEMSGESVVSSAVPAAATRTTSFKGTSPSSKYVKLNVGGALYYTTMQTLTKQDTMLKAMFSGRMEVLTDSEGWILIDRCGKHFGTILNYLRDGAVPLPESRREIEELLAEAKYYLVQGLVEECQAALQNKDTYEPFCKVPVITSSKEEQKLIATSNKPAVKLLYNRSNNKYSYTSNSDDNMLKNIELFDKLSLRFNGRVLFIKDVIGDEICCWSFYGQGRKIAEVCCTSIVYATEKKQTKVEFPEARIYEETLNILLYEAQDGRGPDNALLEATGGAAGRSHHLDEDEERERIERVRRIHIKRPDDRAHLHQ
inactive: [1] -0.035 | crizotinib 0.097 | [2] -0.027 | [3] -0.13 | duvelisib 0.05 | gandotinib 0.042 | tozasertib 0.035 | [4] -0.01 | doramapimod -0.042 | ispinesib 0.108

MAP4 (UniProt E7EVA0)
inactive: [1] 0.023 | crizotinib -0.02 | [2] -0.222 | [3] 0.231 | duvelisib -0.084 | gandotinib -0.001 | tozasertib 0.124 | [4] -0.017 | doramapimod 0.136 | ispinesib -0.134

LUC7L3 (UniProt O95232)
inactive: [1] -0.001 | crizotinib -0.045 | [2] -0.022 | duvelisib -0.001 | gandotinib 0.065 | tozasertib 0.011 | [4] 0.02 | doramapimod 0 | ispinesib 0.099
active: [3] -0.219

MIEF1 (UniProt L0R8F8)
inactive: [1] -0.023 | crizotinib 0.068 | [2] -0.067 | [3] -0.065 | duvelisib 0.151 | gandotinib -0.062 | tozasertib 0.023 | [4] -0.025 | doramapimod -0.04 | ispinesib -0.03

KCT2 (UniProt Q8NC54)
inactive: [1] 0 | crizotinib -0.186 | [2] 0.074 | [3] -0.04 | duvelisib 0.064 | gandotinib 0.038 | tozasertib 0.033 | [4] 0.054 | doramapimod 0.091 | ispinesib -0.118

KHDRBS1 (UniProt Q07666)
inactive: [1] -0.091 | crizotinib -0.02 | [2] -0.06 | [3] -0.019 | duvelisib -0.017 | gandotinib 0.07 | tozasertib -0.015 | [4] 0.038 | doramapimod -0.027 | ispinesib 0.011

MIEF1 (UniProt Q9NQG6)
active: crizotinib -0.31 | ispinesib -0.489
inactive: [1] 0.088 | [2] -0.005 | [3] -0.046 | duvelisib 0.096 | gandotinib 0.095 | tozasertib -0.038 | [4] 0.065 | doramapimod 0.007

KIF3B (UniProt O15066)
inactive: [1] -0.004 | crizotinib -0.018 | [2] 0.054 | [3] 0.03 | duvelisib 0.05 | gandotinib -0.199 | tozasertib -0.051 | [4] -0.023 | doramapimod 0.076 | ispinesib 0.04

MFGE8 (UniProt Q08431)
Chain of UniProt Q08431 (Q08431 whole entry, looked up): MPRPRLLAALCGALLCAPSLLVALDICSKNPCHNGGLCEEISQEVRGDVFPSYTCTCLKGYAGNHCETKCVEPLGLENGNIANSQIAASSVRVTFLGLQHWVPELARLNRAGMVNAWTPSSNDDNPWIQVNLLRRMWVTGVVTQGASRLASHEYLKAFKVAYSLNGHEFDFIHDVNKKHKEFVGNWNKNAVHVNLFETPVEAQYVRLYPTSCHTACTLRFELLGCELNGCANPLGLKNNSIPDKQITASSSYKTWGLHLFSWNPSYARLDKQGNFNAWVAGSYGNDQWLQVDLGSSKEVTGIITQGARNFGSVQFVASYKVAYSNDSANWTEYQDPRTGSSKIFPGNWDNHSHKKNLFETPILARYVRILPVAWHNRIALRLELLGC
inactive: [1] 0.063 | crizotinib 0.04 | [2] -0.129 | [3] 0.087 | duvelisib -0.052 | gandotinib -0.015 | tozasertib 0.085 | [4] 0.057 | doramapimod 0.046 | ispinesib -0.122
